This passage reports growth results from PubChem BioAssay (NCI).

Test systems include T-47D breast; BT-549 breast; MDA-MB-435 melanoma; SW-620 colon; MCF7 breast; HCT-116 colon; HCC-2998 colon; KM12 colon.
What all share (experiment): NCI-60 one-dose screen, 48 h (100 = growth as untreated, 0 = no growth, -100 = all killed)
What all share (conditions): 10 µM unless noted

Structures are written as SMILES. This is part of a sample that, as a whole, favours compounds with a hit. Of some 83,000 tested, about 20% had one in any assay.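 Cell lines were cultured in 96-well plates, exposed to a single compound concentration, and assessed for percent growth 48 hours later.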 Unmarked numbers belong to inactive results. Calls of active or inactive are those of the source. Rule for the calls: active = growth percent below 10; inactive = the rest.

Turning to `CN1CCN(c2cc(Nc3cc(C4CC4)[nH]n3)nc(Nc3ccc(CC(=O)NCc4cccc(F)c4)cc3)n2)CC1`, the growth in the assay with T-47D breast is 64.5%; with BT-549 breast, 43.2%; in the assay with MDA-MB-435 melanoma, 24.9%; with SW-620 colon, 11.5%; with MCF7 breast, 20%; in the assay with HCT-116 colon, 8.53% (active). Moreover, the growth in the assay on HCC-2998 colon is 35.1%; in the assay with KM12 colon it was 9.2% (active).
Take `CC(C)(C)CC(C)(C)NC(=O)Nc1ncccc1OCc1ccccc1`: the growth with T-47D breast is 72%; in the assay with BT-549 breast, 98.2%; in the assay with MDA-MB-435 melanoma, 99.7%; in the assay on SW-620 colon, 98.6%; in the assay with MCF7 breast, 80.6%; with HCT-116 colon it was 75.2%. For the same molecule, the growth with HCC-2998 colon is 92.9%.
As for `COc1ccc(\C=N/N=C(N)/C(N)=N\N=C/c2ccc(OC)cc2)cc1`, the growth with T-47D breast is 90.3%; with BT-549 breast it was 116%; in the assay on MDA-MB-435 melanoma it was 107%; in the assay on SW-620 colon it was 103%; with MCF7 breast, 104%; with HCT-116 colon it was 113%. Also, the growth in the assay on HCC-2998 colon and in the assay on KM12 colon was 110% each time.
`CCSc1oc(-c2ccccc2)nc1[P+](c1ccccc1)(c1ccccc1)c1ccccc1`: the growth in the assay on T-47D breast was 1.87% (active); in the assay on BT-549 breast it was -10.9% (active); in the assay on MDA-MB-435 melanoma, 3.45% (active); in the assay with SW-620 colon, 10.8%; in the assay on MCF7 breast, 4.96% (active); in the assay with HCT-116 colon it was 2.27% (active). Besides, the growth with HCC-2998 colon was 14.5%.
As to `c1ccc(Cn2cc3c(c2)-c2oncc2CC3)cc1`, the growth was 42.1% with T-47D breast; 82.9% in the assay with BT-549 breast; -34.7% (active) in the assay on MDA-MB-435 melanoma; 23.9% with SW-620 colon; 18.8% in the assay on MCF7 breast; 9.28% (active) in the assay with HCT-116 colon. Besides, the growth with HCC-2998 colon was 4.68% (active).
`Clc1ccc2c(NC3CCC(N4CCOCC4)CC3)ccnc2c1` (stereo unspecified): the growth in the assay with T-47D breast is 58%; in the assay with BT-549 breast, 67.4%; with MDA-MB-435 melanoma, 86.3%; with SW-620 colon it was 85.4%; in the assay on MCF7 breast, 63.7%; with HCT-116 colon it was 47%. In addition, the growth in the assay on HCC-2998 colon was 77.8%.
As to `CCOc1ccc(NC(=O)CSc2oc(-c3ccccc3)nc2S(=O)(=O)c2ccc(C)cc2)cc1`, the growth is 57.4% with T-47D breast; 94% in the assay on BT-549 breast; 87.4% in the assay with MDA-MB-435 melanoma; 74.3% in the assay on SW-620 colon; 61.9% in the assay with MCF7 breast; 23.8% in the assay on HCT-116 colon.
Regarding `COc1cc(/C=C2/C=C(c3ccccc3)N(CCc3ccc(S(N)(=O)=O)cc3)C2=O)cc(OC)c1OC`, the growth in the assay on T-47D breast is 83.5%; with BT-549 breast it was 94.4%; in the assay with MDA-MB-435 melanoma, 106%; in the assay on SW-620 colon, 102%; in the assay on MCF7 breast, 87.8%; in the assay on HCT-116 colon it was 84.7%. Also, the growth in the assay on HCC-2998 colon is 105%.
For `CN1CCc2nc3sc(C(N)=O)c(N)c3c(-c3cccs3)c2C1`, the growth with T-47D breast was 42.9%; in the assay with BT-549 breast, 10.7%; with MDA-MB-435 melanoma, 29.6%; with SW-620 colon it was 35%; with MCF7 breast, 12.6%; in the assay with HCT-116 colon, 4.02% (active). Moreover, in the assay with HCC-2998 colon, the growth was 53.5%.
Regarding `C1CN(SSN2CCOCC2)CCO1`, the growth in the assay on T-47D breast is -24.8% [100 µM] (active); with BT-549 breast it was -90% [100 µM] (active); in the assay with MDA-MB-435 melanoma it was 0.278% [100 µM] (active); in the assay with SW-620 colon, -56.4% [100 µM] (active); with MCF7 breast it was 22.1% [100 µM]; with HCT-116 colon, -75.5% [100 µM] (active). In addition, the growth with HCC-2998 colon is 90.7% [100 µM].
In the case of `Cc1nc2sc(C(=O)Nc3cccc4ccccc34)c(N)c2cc1C(O)c1ccccc1` (stereo unspecified), the growth is 45.4% in the assay on T-47D breast; 40.2% in the assay with BT-549 breast; 0.328% (active) with MDA-MB-435 melanoma; 20.2% in the assay on SW-620 colon; 12.4% in the assay with MCF7 breast; 8.89% (active) in the assay on HCT-116 colon. In addition, the growth with HCC-2998 colon is 5.55% (active); in the assay on KM12 colon, 7.64% (active).
With `COc1ccc(/C=N\Nc2nc(SCCC(C)C)nc(-c3ccc(OC)cc3)c2C#N)cc1`, the growth was 23.1% with T-47D breast; 93.1% in the assay on BT-549 breast; 71.2% in the assay on MDA-MB-435 melanoma; 49.6% in the assay on SW-620 colon; 63.5% in the assay with MCF7 breast; 21.1% with HCT-116 colon. The growth in the assay on HCC-2998 colon is 82.1%; in the assay with KM12 colon, 83%.
Turning to `Nc1nc2ccccc2c2c1S(=O)(=O)c1ccc(Cl)cc1C2=O`, the growth was -0.213% (active) in the assay with T-47D breast; 24.3% in the assay on BT-549 breast; 20.5% with MDA-MB-435 melanoma; 2.06% (active) with SW-620 colon; 9.68% (active) in the assay with MCF7 breast; 1.05% (active) in the assay on HCT-116 colon.
In the case of `C1CCC([PH+](C2CCCCC2)C2CCCCC2[PH+](C2CCCCC2)C2CCCCC2)CC1.[Au].[CH-]1CCCCC1C1CCCC[N-]1` (stereo unspecified), the growth with T-47D breast was -45.3% (active); in the assay on BT-549 breast, -40.4% (active); with MDA-MB-435 melanoma it was -63.1% (active); with SW-620 colon, -76.4% (active); in the assay on MCF7 breast it was -30.5% (active); in the assay with HCT-116 colon it was -40.5% (active). The growth in the assay on HCC-2998 colon was -90.1% (active).
For the molecule `Cc1c(O)cc(-c2cnc(Nc3ccccc3)s2)c(O)c1C`, the growth in the assay on T-47D breast was 68.6%; with BT-549 breast it was 91.8%; with MDA-MB-435 melanoma, 101%; with SW-620 colon, 104%; in the assay on MCF7 breast, 82.2%; with HCT-116 colon it was 97.8%. The growth in the assay on HCC-2998 colon is 118%.
With `COc1ccc(/C=N/NC(=O)c2ccc(-n3cc(-c4ccccc4)nn3)cc2)cc1OC`, the growth was 98.3% in the assay on T-47D breast; 92.9% in the assay on BT-549 breast; 98.4% with MDA-MB-435 melanoma; 116% in the assay with SW-620 colon; 75.3% in the assay with MCF7 breast; 92.7% in the assay with HCT-116 colon. For the same molecule, the growth in the assay on HCC-2998 colon was 113%.
Turning to `COc1ccc(C(=O)/C=C/c2c(C(F)(F)F)nc3ccccn23)cc1OC`, the growth with T-47D breast was -10.7% (active); in the assay on BT-549 breast, 4.31% (active); with MDA-MB-435 melanoma, 10.4%; in the assay with SW-620 colon it was -4.44% (active); in the assay on MCF7 breast it was 8.07% (active); in the assay on HCT-116 colon, -34.1% (active). Moreover, the growth with HCC-2998 colon was -9.15% (active).
